Consider 95 molecules from PubChem BioAssay AID1626 (SRMLSC, 2009).

What is called inhibition is the drop in the measured response relative to a control, in per cent.

In all, about 220,000 compounds went through this assay and about 2,000 (0.91%) were called active. Not shown: some 2% with an inconclusive outcome. Only a sample is shown. Entries with a potency or affinity are not part of this list. A number with no mark means an inactive call. No stated cut-off is given here; in the data, inconclusive means inhibition above about 80% without an active follow-up result; inactive means below that; test concentration not stated here.

The assay in a line: M. tuberculosis H37Rv growth inhibitors, H37Rv strain (AID 1626).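 Further: bacteria incubated seven days before Alamar blue readout; 0% = bacteria only wells and 100% = bacteria with antibiotic wells.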 To be noted: stronger effect = higher value, concentration not given here.
As to `CC(C)Sc1nc2c(c(=O)[nH]c(=O)n2C)n1Cc1ccc(Cl)cc1`, the inhibition was 11.2%. Next, `O=c1c2ccccc2c(-c2ccccc2)nn1-c1ccccc1`: 8.6%; `CC(C)NC(=O)C(=O)NC1CCCCCC1`: -2.43%.

Consider `O=[N+]([O-])c1ccc(N/N=C/c2cn(-c3ccccc3)nc2-c2ccccc2)cc1`, for which the inhibition was 30.5%. Next, `COc1ccc(/C=N/NC(=O)c2c([N+](=O)[O-])c(C)nn2C)cc1`: 1.88%. As to `CS(=O)(=O)c1ccc2nc(NC(=O)c3ccc(NS(=O)(=O)c4cccc([N+](=O)[O-])c4)cc3)sc2c1`, the inhibition was 34.8%. In the case of `CC(=NCC1CCCO1)c1c(O)n(-c2ccccc2C)c(=O)[nH]c1=O` (stereo not given) it was -6.91%; in that of `N=c1c(C(=O)NCc2ccco2)cc2c(=O)n3ccccc3nc2n1CCc1ccccc1`, -6.57%; in that of `CCNC(=O)c1cc2c(=O)n3cccc(C)c3nc2n(CCc2ccccc2)c1=N`, -3.98%. `CCCn1c(=N)c(C(=O)NCC2CCCO2)cc2c(=O)n3cccc(C)c3nc21` (stereo not given): the inhibition is -1.86%.

Consider `CCOCCCn1c(=N)c(C(=O)NCc2ccc3c(c2)OCO3)cc2c(=O)n3cccc(C)c3nc21`, for which the inhibition is 26.6%. In the case of `COc1ccc(N2CCN(C(=O)CCCCCn3c(=O)[nH]c4ccsc4c3=O)CC2)cc1` it was 0.96%; in that of `CS(=O)(=O)N1Cc2ccccc2CC1C(=O)Nc1ccccc1C(N)=O` (stereo not given), 0.87%; in that of `CCc1ccc(N2Cc3ccccc3C2)cc1`, 14.3%.

In the case of `CN(C)CCNC(=O)/C=N/O`, the inhibition was -1.95%.

`O=C(NC1CCCCCC1)c1ccccc1-c1ccccc1`: the inhibition is 36%.

Consider `O=C(NC1CCCCC1)c1ccccc1-c1ccccc1`, for which the inhibition is 0.73%.

`COc1cc(/C=N/NC(=O)CCc2n[nH]c(=O)[nH]c2=O)cc(OC)c1OC`: the inhibition is -3.85%. With `CCCCN1C(=O)CC(Sc2ncccc2C(=O)O)C1=O` (stereo not given), the inhibition was 3.02%.

With `Cc1cc(N2C(=O)C3CCCN3C2c2cccc(Cl)c2)no1` (stereo not given), the inhibition is -8.92%. In the case of `Cc1ccc(NC(=O)COc2ccccc2[N+](=O)[O-])nc1` it was 0.84%. On to `CN(C(=O)COc1ccccc1)c1nc(-c2ccc(F)cc2)cs1`, for which the inhibition is -0.64%. Next, `N#CCCN(C(=O)CCl)c1cccc(Cl)c1`: 32.5%. Next, `Cc1ccc(C(=O)N(CC#N)CC#N)cc1C`: 0.74%; `Cc1cccc(-c2noc(CCCOc3ccc(Cl)cc3Cl)n2)c1`: -7.47%; `Clc1ccc(C2=Nc3cc(Cl)ccc3OC2)cc1`: -4.24%.

Take `Cc1ccc2c(c1)N=C(c1ccc(F)cc1)CO2`: the inhibition is -1.59%.

Take `COCC(COCCCNC(=O)Nc1ccc(Br)cc1)OC` (stereo not given): the inhibition was 2.27%.

As to `CCOC(=O)c1sc(C)c2c1NC1(CCCCC1)NC2=O`, the inhibition was 2.89%. Next, `O=C(NCc1cccnc1)c1ccccc1CCc1ccccc1`: 5.46%; `NC(=O)CSc1nnc(-c2ccc([N+](=O)[O-])cc2)o1`: -3.14%. In the case of `CSc1nnc(-c2ccc([N+](=O)[O-])cc2)o1` it was 34%; in that of `C=CCSc1nnc(-c2cccnc2)o1`, -5.82%; in that of `Cc1ccc(S(=O)(=O)Nc2ccc(-c3nnc(SCc4ccccc4Cl)o3)cc2)cc1`, 0.5%. Next, `COC(=O)CSc1nnc(-c2ccncc2)o1`: -2.74%. On to `N#CCSc1nnc(-c2sc3ccccc3c2Cl)o1`, for which the inhibition is 11.6%. In the case of `CCOC(=O)CSc1ncc(-c2ccc([N+](=O)[O-])cc2)[nH]1` it was 47.4%. Next, `Cc1ccc(CSc2nnc(-c3ccc(NS(=O)(=O)c4ccccc4)cc3)o2)cc1`: 11.7%; `COC(=O)c1cc(NS(=O)(=O)c2ccc(C)c3ccccc23)ccc1N1CCOCC1`: -0.65%.

With `O=C1CC(N2CCC(O)CC2)C(=O)N1c1ccc(Br)cc1` (stereo not given), the inhibition was -5.77%. In the case of `O=C(CC1(O)C(=O)N(CCc2ccccc2)c2ccccc21)c1ccccn1` (stereo not given) it was -2.54%; in that of `CC(=O)c1c(C)[nH]c(C(=O)OCC(=O)N2c3ccccc3NC(=O)C2(C)C)c1C`, 1.01%. With `COC(=O)CSc1nnc(-c2ccc(S(=O)(=O)NCc3cccs3)cc2)o1`, the inhibition was 62.9%.

On to `CCS(=O)(=O)Nc1ccc(-c2nnc(SCC(=O)OC)o2)cc1`, for which the inhibition is 6.98%.

Consider `COC(=O)COc1ccccc1/C=C1/NC(=O)NC1=O`, for which the inhibition was -6.93%. On to `COC(=O)COc1cc(Cl)c(C=O)cc1OC`, for which the inhibition was 4.35%. In the case of `CCN1CCn2c3c(c4cc(C)ccc42)CCCC31` (stereo not given) it was 3.23%. Next, `Cc1ccc2c(c1)c1c(n2C)C(=O)CCC1`: -12.1%. For the molecule `COc1ccc2c(c1)c1c3n2CCN(C)C3=NCC1`, the inhibition was -9.72%. Take `OC1CN=C2CCCc3c2n(c2ccc(Cl)cc32)C1` (stereo not given): the inhibition is -8.27%.

Consider `Cc1ccc(C(=O)Nc2cc(C)c(OCC(=O)N3CCOCC3)c(C)c2)cc1`, for which the inhibition is 0.81%. Next, `COc1ccc(C2C(C#N)=C(N)Oc3cc(C)n(Cc4ccco4)c(=O)c32)cc1` (stereo not given): 3.54%; `CC1(C)Cc2nc3sc4c(SCC(=O)O)ncnc4c3cc2CO1`: -5.61%; `CCSc1ncnc2c1sc1nc3c(cc12)COC(C)(C)C3`: 12.9%. `O=C(NCCCn1ccnc1)C(=O)NCC1OCCCN1S(=O)(=O)c1ccc(Cl)cc1` (stereo not given): the inhibition is 1.46%. Turning to `O=C(O)c1ccc(CN2CCCCC2)o1`, the inhibition is -8.71%. Turning to `COc1ccc(C2(CNC(=O)c3cccc([N+](=O)[O-])c3)CCCCC2)cc1OC`, the inhibition was 17.8%. On to `COc1ccc(C2(CNC(=O)c3ccc(OC)c([N+](=O)[O-])c3)CCCCC2)cc1OC`, for which the inhibition was 8.89%.

With `O=C(Nc1nnc(SCC(=O)N2CCCCC2)s1)c1cccs1`, the inhibition is -7.76%.

On to `Cc1ccc(F)cc1NC(=O)C1CCN(c2cnccn2)CC1`, for which the inhibition is -7.04%. In the case of `Cc1nn(Cc2ccccc2)c(N)c1-c1ccccc1` it was -0.48%. In the case of `O=C(Nc1ccccc1)c1n[nH]c(Cn2cncn2)n1` it was -3.09%; in that of `O=C(CSc1nc2ccc(Cl)cc2[nH]1)NC1CCCc2ccccc21` (stereo not given), 17.1%; in that of `COc1ccc2nc(SCC(=O)Nc3ccccc3)[nH]c2c1`, 6.28%.

Turning to `COc1ccc(NC(=O)CSc2nc3ccc(OC)cc3[nH]2)cc1`, the inhibition is 45.7%. As for `NS(=O)(=O)c1cccc(NC(=O)CSc2nc3ccc(Cl)cc3[nH]2)c1`, the inhibition was -6.21%. In the case of `O=C(OCC(=O)N1CCCC1=O)C1COc2ccccc2O1` (stereo not given) it was 2.07%; in that of `CCN(CC)CCCNC(=O)c1cn(C)c2ccc(S(=O)(=O)N(C)C)cc2c1=O`, -9.88%. In the case of `O=C(CCc1nc2ccccc2c(=O)[nH]1)N1CCN(c2ccc(F)cc2)CC1` it was -1.16%. Next, `COc1cc(/C=N/n2c(-c3n[nH]c4c3CCC4)n[nH]c2=S)cc(OC)c1O`: -6.81%; `CC1CCN(S(=O)(=O)c2ccc3[nH]c(=O)cc(C(=O)O)c3c2)CC1`: -1.86%. For the molecule `NS(=O)(=O)c1ccc(Sc2nc3ccccc3s2)c([N+](=O)[O-])c1`, the inhibition was 5.37%. Turning to `CS(=O)(=O)c1ccc(Sc2nc3ccccc3s2)c([N+](=O)[O-])c1`, the inhibition is 76.8%. As for `CN1CCc2c(C#N)c(N3CCOCC3)nc(NCC3CCCO3)c2C1` (stereo not given), the inhibition was -11.2%.

As to `C=CCSc1nnc(-c2sc(-c3ccccc3)nc2C)n1C`, the inhibition was 6.24%.

Consider `C#CCOCCOCCOCCNc1nc(N2CCN(C(=O)[C@H](CCC(=O)O)n3cc(C(N)CC(C)C)nn3)CC2)nc(N2CCN(C(=O)[C@H](Cc3ccc(O)cc3)n3cc(C(N)CC(C)C)nn3)CC2)n1` (stereo not given in full), for which the inhibition is -8.68%.

Take `Cc1ccc(C(=O)Nc2ncc(Cc3ccccc3)s2)o1`: the inhibition is -9.94%. Next, `O=C(Nc1ncc(Cc2ccccc2Cl)s1)c1ccc([N+](=O)[O-])cc1`: -9.37%; `O=C(Nc1ncc(Cc2ccccc2)s1)C1COc2ccccc2O1` (stereo not given): 13.8%; `CC(C)C(=O)Nc1ncc(Cc2ccccc2Cl)s1`: -0.08%. Next, `Cc1ccc(C(=O)Nc2ncc(Cc3ccc(SC(F)F)cc3)s2)cc1`: 6.66%; `CC(=O)Nc1ncc(Cc2cccc(Cl)c2)s1`: 3.07%; `O=C(Nc1ncc(Cc2cccc(Cl)c2)s1)c1ccc([N+](=O)[O-])cc1`: -4.66%.

Regarding `CC(C)C(=O)Nc1ncc(Cc2ccc(Cl)cc2)s1`, the inhibition is 18.6%. Next, `COc1cccc(C(=O)Nc2nnc(Cc3ccc(OC)c(OC)c3)s2)c1`: 4.42%; `COC(=O)C1=C(C)N(Cc2ccco2)C(=O)N[C@H]1c1cccc(C(F)(F)F)c1`: -4.29%.

As to `COC(=O)C(NC(=O)CSc1nc(N)cc(=O)[nH]1)c1ccccc1` (stereo not given), the inhibition was 6.05%. In the case of `Cc1ccc(SCC(=O)N(C)C2CCS(=O)(=O)C2)cc1` (stereo not given), the inhibition was 71.9%.

In the case of `O=C(N/N=C/c1ccc(OCCCF)cc1)c1ccc(C(F)(F)F)cc1`, the inhibition was -7.89%.

`O=C(CSc1nnc(CNc2ccc(F)cc2)n1Cc1ccccc1)NCc1ccco1`: the inhibition was -3.56%. Next, `CCN(CC)C1=N/C(=C\c2ccc(OC)cc2)C(=O)N1c1ccccc1`: 5.04%; `COc1cc(NC(=O)CSc2nc3ccccc3cc2Cc2ccccc2)cc(OC)c1`: -2.51%; `CCCCCn1c(SCc2cccc(C)c2)nc2c1c(=O)[nH]c(=O)n2C`: 14.6%. In the case of `CC/C(=N\NC(=O)c1cccnc1)c1ccc2c(c1)OCCO2` it was 3.21%; in that of `CC1(C)CC(NC(=O)CCc2nnc(CCCCc3ccccc3)o2)CCO1` (stereo not given), -4.26%.
